# Source: the supplement of paper PMC11417369
# Whole data set: some 25,000 sequences, median “ln(normalized median fluorescence intensity)” near 9.3, cut for the highest 2% near 10. This is one part of a sample in which the highest values are shown more often than they occur.
# System: PF3D7_0420300 AP2 domain 1 (GST-tagged)
# Test: gcPBM binding intensity (ln(normalized median fluorescence intensity)); higher = stronger DNA binding
# Summary of the method: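 Binding intensity values are the highest Masliner-normalised natural-log median intensity among replicate spots of either probe orientation. The binding step lasted 1 h in 1× PBS with 1% milk, 0.2 mg/ml BSA, 0.5% salmon testes DNA and 0.03% Triton X-100, using GST-tagged P. falciparum DNA-binding domains expressed in E. coli on an Agilent 4 × 180k array of primer-extended double-stranded 36-bp intergenic genomic probes plus negative controls. Alexa488 anti-GST antibody and a 488 nm scan detected bound protein.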
row,Sequence,gcPBM binding intensity (ln)
1,ACCATATAAATAAACACACACACACCCATATATATA [CACACA_site2321],10.2
2,TTTTATAAATCTAAACGTATCTAAATGAATAATTAA [GTGCAC_negctrl_site44],8.84
3,TATATATAAAAACACACACACACACCCTATAATTAT [CACACA_site4063],10.3
4,ATAATATATATTAATACACACACACCGATATATATA [CACACA_site9261],10.1
5,TGCAACAAAATAAACACACACACACTAACACAAAAA [CACACA_site7567],10.1
6,TCTTCTTAACCAACTATGAAAAGGAAAAATATAACA [GTGCAC_negctrl_site565],9.06
7,ATAAATAAATAAATAAATAAATATACATATACATAT [CACACA_negctrl_site205],9.39
8,TTATAAAATAAACTTACACACATGAAATATTATATT [CACACA_site1945],9.49
9,TGTAGTCTGGAGAAAAGTACATAGTATCTGGTAACA [XGTACX_site4940],9.2
10,TATCTCATAGTATACACACACACACGCGCACATATA [CACACA_site6917],10.3
11,TATATATATATATATACATGCATTTCTCATGTACAT [TGCATGCA_site621],9.14
12,TATACACCCAGACACACACACACACCCAAAAAAAAA [CACACA_site497],10
13,CAATCATTTTATTGTTGTACAGTAATTATGAATTCA [XGTACX_site7508],9.03
14,AAAAAACAGACATACACACACACACCCATATATATA [CACACA_site3392],10.2
15,TACTCCTCAATATTATGTACATATAATAGTTATAAA [XGTACX_site8551],9.23
16,TTATAATCAATGAATACACACATATATTTAATTAAT [CACACA_site3613],9.47
17,CATTTTAAAACAGACACACACCAAAAAAAAAAAAAA [CACACA_site6259],9.4
18,AATATAAGAAAAATAACACACACATAAACATATATA [CACACA_site8899],10.1
19,AACATACATAGACACACACACACACGCACACGCACA [CACACA_site6373],10.3
20,CCTCATATTATAGACACACACAAAAAAAATAAAAAA [CACACA_site180],9.74
21,ACTTATATAAAACATTAACACACAAAGAAAAAAAAT [CACACA_site8529],9.96
22,TGTATAATAAGGAAGAGTACAAGTAAATACACACAT [XGTACX_site2084],9.87
23,TTTAAATACAGACATACACACATACACCCACATATA [CACACA_site8078],9.81

row,Sequence,gcPBM binding intensity (ln)
1,TACCTTTATTAATAAAGTACATTAATCTGTGTATAC [XGTACX_site8720],9.09
2,TTAATGGAAAAATAGGCACACACACCGATATACATA [CACACA_site8356],9.94
3,ATCAGTCGGCAGGACAGTACACAGTAGCCAGAAAAT [XGTACX_site2550],9.49
4,AAATAACACTAATGATGTACTCAACTATTTATAATT [XGTACX_site8183],9.47
5,CAAAAATAAATATAAACACACAATAAATAAATAAAT [CACACA_site891],9.91
6,CAATCAAATAGACACACACACACCTAAACATAAAAG [CACACA_site7322],10.1
7,ATATATATGGAAACAGTGCAATACATATATATATAT,9.71
8,CCCATTTTGACAAAAAGTACAAGTTCAGGTTTTATA [XGTACX_site1532],9.22
9,TACCAAAATAGACACACACACAAAATATGTAAATAT [CACACA_site6963],10.2
10,TACAGACTAAAATACACACACACACGCACATATATA [CACACA_site7875],10.2
11,TTGGCATACGGACACACACACACACCCAGACATATA [CACACA_site4492],10.2
12,ACCACCATATAACATACATGCATCTTTTTTCCCTTC [TGCATGCA_site583],9.79
13,AATCACCAAATATGTACACACCTTAACATGTTTATA [CACACA_site5180],9.64
14,GATAATTATGGACACACACACACACCCACAACTAAA [CACACA_site8824],10.3
15,GATAGAAAAAAATAATGTACACACACATATATGTTT [XGTACX_site392],9.72
16,CATATATACACATACACACACACACGGACACGCACA [CACACA_site6910],10.2
17,AAAAAAAACATACATACACACACATAAATATATATA [CACACA_site8864],10.3
18,TTTATTTATTAATACACACACACACGCCCACAAAAT [CACACA_site6253],10.2
19,CAAATACCCGGACACACACACACAAAAAAAAAAAAA [CACACA_site4441],9.99
20,ATTTGGCATGGACACACACACACACCGACAGACATA [CACACA_site4491],10.2
21,GGTACATACAAACACACACACAAAAAAAAAAAAATA [CACACA_site1577],9.91
22,TTAAACCGTGGGAGCACACACACACCCAGACACATA [CACACA_site4337],9.86
23,TATAACTTTTTTATTACACACCTATGTAATATTATA [CACACA_site944],9.37

row,Sequence,gcPBM binding intensity (ln)
1,ACAACATATGTTATCACACACATATAAATATAAATA [CACACA_site7038],9.54
2,ATATTATTGTAGAAATGTACATATATATATATATAT [XGTACX_site1882],9.31
3,TTGTTCTAATATATTGCACACGTAAAAATATAGGTA [CACACA_site8195],9.3
4,TAATAGTTATAAAATACACACCAGGCATGATAAATG [CACACA_site4335],9.5
5,TATACTTTATATATTTTGTATATATATTTTTTTTAT [TGCATGCA_negctrl_site530],9.34
6,AATATGTGAATATAATCACACACAATACGGAAACAC [CACACA_site8875],10.1
7,TGGGAGCACAGACACACACACACACCCATATATATA [CACACA_site335],10.1
8,TATAATAAATCAAATGCACACACACTAATAAAAAAA [CACACA_site7937],10.1
9,TTATATAACATTATTTGTACATATAAAATATGGATG [XGTACX_site8526],9
10,AAATATAATAAAATGACACACGCATATATATATATA [CACACA_site8900],9.38
11,TATATATGTATCATTACACACATGTATACTTATTTG [CACACA_site4138],9.71
12,TAAATGTAAAACGAAATGCACACTATGGAAAATATA [CACACA_site724],9.66
13,CGCGCCCAGAAACACACACACACACCGATATATATA [CACACA_site5250],10.3
14,AAAAAAAAAAAAAAAAAAAAACACCCAAAAAAATAT [XGTACX_negctrl_site210],9.62
15,AAATAATATAAACATACACACACACCGATATATATA [CACACA_site8945],10.2
16,TCATAAATGAAACACACACACACATCTGGATACCCC [CACACA_site3332],10.1
17,TAAATTTATAGACACACACACATATAAATAAATATA [CACACA_site6530],10
18,TTTTAAGAATAAAATTGTACACATACATGTGTTCGC [XGTACX_site438],9.09
19,GAATAATCCAAACACACACACACACCCGAATAAATA [CACACA_site482],10.2
20,GGGAAAATAAATAAAGTGCAGATATTAAAAGTTGTA,9.41
21,ACGTTTGATACACATAAAGTTTTCCTTTGAATGTAC [CACACA_negctrl_site106],9.26
22,TAGTATAATATGAACACACACACACCGACAAAAAAA [CACACA_site5151],9.99
23,CAAAAGGATAGGCACACACACACACCGATATATATA [CACACA_site8685],10.2

row,Sequence,gcPBM binding intensity (ln)
1,TAATAAAAGATATATACACACAAATAAATAAATAAA [CACACA_site7818],9.72
2,GTTATAGAAGCATTCACACACACACGGACATACACA [CACACA_site6801],10.1
3,AAAAATGTAAAGTGCGTGCACAAAATATTTGGAAAA,9.27
4,ACAAATGGAACTCCTACAAAAAATTTCCATAATATT [XGTACX_negctrl_site132],9.16
5,ATTACATAACAATATACACACTATTGATTAAAGAGA [CACACA_site5602],9.56
6,AAAATACATAGACACACACACACACGGATATAAATA [CACACA_site7643],10.2
7,TACCCTGATCGGCATGCATGTAAGTAACAAATATAT [TGCATGCA_site153],9.22
8,AAGTAAAAAAATAGCACACACACAAAAACACCCACA [CACACA_site1291],10
9,TTAAAAAAAAAACACACACACATACCCATATATATA [CACACA_site5768],9.97
10,AAAGAAATGAAATATACACACATACATATATACATA [CACACA_site9335],9.81
11,TTTATATAATTTTAATGTACATATATATATATAAAT [XGTACX_site4381],8.98
12,AAAATTAAAAATAACACACACATATATATATTTATA [CACACA_site2776],9.84
13,AACACCCATGGACACACACACATATATATATATATA [CACACA_site5809],9.92
14,AATAAATATATATACACACCCATATATATATATATA [CACACA_site2595],9.43
15,TTGTATATACTATACACACACATACATACATACATA [CACACA_site814],9.85
16,AAAATGAATATAATGACGCACACTTAAAATTGTTAA [CACACA_site2509],9.29
17,ACTGTGGGAATAACCACACACACACCCACATATATA [CACACA_site3542],10
18,TATTAAACGAAACACACACACACACCCATATATAAA [CACACA_site759],10.2
19,CACACGCACAGACACACACACACATATAAATATGTA [CACACA_site6300],10.1
20,AATAAATAAATATATACACACATATATATATAATAT [CACACA_site921],9.6
21,TGCAAGGAACAACACACACACACATAAATGTATATA [CACACA_site8149],10.2
